The entries come from a sample that favours hits as a whole.
VCAM1 TNFa pot – TNF alpha stimulated VCAM1 expression potentiation | HUVEC TNFa-stimulated VCAM-1 immunofluorescence, high-content imaging; scaled per plate to unstimulated/TNFa-only wells | activation, % at 2 µM | actives 0.19% (n = 93,000) | AID 808;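 active = activation above the screen mean plus 3 SD, with well images confirming the hit on visual review, cut at about 28% in these data, passing the limit was not always enough; inconclusive = activation above that limit but images do not confirm it; inactive = activation not above that limit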;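 also: signal is the number of cytoplasmic VCAM-1 stained grains per positive cell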
VCAM1 pot conf – potentiators of TNFa-induced VCAM1 expression, confirmation, imaging, HUVEC, triplicate retest; shares compounds with VCAM1 TNFa pot; HUVEC TNFa-stimulated VCAM-1 immunofluorescence imaging; activation, % at 2 µM; 230 tested, under 10 active; AID 1034;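 active = activation above 30% in triplicate retests at 2 µM, then confirmed by visual review of the well images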;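 also: scaled per plate between unstimulated and TNFa-stimulated DMSO control wells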
The depositor's hits bear a star; u = inconclusive.

SMILES	VCAM1 TNFa pot	others
Cc1cc(C)c2c(n1)sc1c(N3CCN(CCO)CC3)ncnc12	u	VCAM1 pot conf=-13
O=C(CCNS(=O)(=O)c1ccc(Cl)cc1)N1CCC2(O)CCCCC2C1 (configuration not stated)	-3
C=CCc1c(C)nc(SC)nc1Nc1ccc(C)cc1	0
Cc1occc1C(=O)NNC(=O)NC12CC3CC(CC(C3)C1)C2	2
COC(=O)COc1ccc(S(=O)(=O)Nc2ccc(NC(C)=O)cc2)cc1C	26
COc1ccc(S(=O)(=O)N2CCC(C(=O)Nc3ccc(OC)c(OC)c3)CC2)cc1C	14
Cc1ccc(S(=O)(=O)/N=C(\c2ccc(Cl)cc2)N2CCOCC2)cc1	6
O=C(c1cn(-c2ccccc2)nc1-c1cccs1)N1CCN(c2ccccn2)CC1	-6
COc1ccc2oc(=O)c(C(=O)N3CCN(c4ccccc4)CC3)cc2c1	83*	VCAM1 pot conf=-9
CCOc1ccccc1C1CC(=O)NC2=C1C(=O)CC(C)(C)C2 (configuration not stated)	7
COc1cccc2[nH]c3c(N4CC(C)CC(C)C4)ncnc3c12 (configuration not stated)	3
Cc1ccccc1C(=O)c1c[nH]c(C(=O)NCC2CCCO2)c1 (configuration not stated)	-11
COc1ccc2oc(=O)c(C(=O)NCc3cccnc3)cc2c1	15
CCOc1nc(-c2ccccc2)ccc1-c1noc(COC)n1	u	VCAM1 pot conf=-10
COc1cc2[nH]c(=O)n(CCCCCC(=O)N3CC=C(c4ccccc4)CC3)c(=O)c2cc1OC	-1
CCCC(C)NC(=O)c1cc(Cl)ccc1OC (configuration not stated)	2
OC1(c2cccc(C(F)(F)F)c2)CCN(c2ncnc3c2[nH]c2ccc(F)cc23)CC1	-54
Cc1cc(N2CCOCC2)nc(SCc2ccc(Cl)cc2Cl)n1	-6
CC(O)(CS(=O)(=O)Cc1ccccc1)C(=O)Nc1ccc(C(F)(F)F)cc1 (configuration not stated)	2
CCOC(=O)c1cn(CC(=O)Nc2ccc3c(c2)OCCO3)nn1	-4
COc1ccc(-c2c[n+]3c4n2CCCCC4=C(c2ccccc2)C3)cc1	0
CS(=O)(=O)N1CCN(C(=O)c2ccc(Br)s2)CC1	7
CCOC(=O)CC(=O)CSc1ccc2nnc(-c3ccc(F)cc3)n2n1	-1
CNc1nc(NC)nc(-n2c(C(F)(F)F)nc3ccccc32)n1	2
COc1ccc(CS(=O)(=O)/C(Cl)=C(/Cl)C(=O)Nc2ccc(OC)nc2)cc1	-42
SMILES	VCAM1 TNFa pot	others
O=C(COC(=O)c1ccncc1)NC(=O)C1CCCCC1	2
CCOc1cnc(-c2ccc(OC)cc2)o1	0
N#Cc1c2c(c(=S)n(-c3ccccc3)c1N)CCCC2	83*	VCAM1 pot conf=-8
C=CCn1c(CCNC(=O)c2ccccc2F)nnc1SCC(=O)Nc1nc(C)cs1	-9
CCc1noc(C)c1C(=O)Nc1sc(C(=O)N(C)C)c(C)c1C(=O)OC	-2
O=C(CN1C(=O)C2CC=CCC2C1=O)NCC1COc2ccccc2O1 (configuration not stated)	9
C=CCSc1nnc2c(n1)OC=Nc1ccccc1-2	14
Cc1ccc(Cl)cc1NC(=O)CC(O)(C(F)(F)F)C(F)(F)F	38
N#Cc1cc2c(=O)n3ccccc3nc2n(CC2CCCO2)c1=N (configuration not stated)	47*
FC(F)(F)c1cc(-c2ccc3c(c2)OCO3)nc(NCc2ccco2)n1	-78
CC(OC1=CC(=O)CCC1)C(=O)c1ccccc1 (configuration not stated)	4
COc1ccc(/C=N\NS(=O)(=O)c2ccc(Cl)cc2)cc1COc1ccccc1[N+](=O)[O-]	2
CCOc1ccccc1N1CCN(C(=O)c2cccc(-c3ccc(O)cc3)c2)CC1	-44
CC(=O)Oc1oc(-c2ccccc2)nc1/C=N/c1ccccn1	89*	VCAM1 pot conf=-4
O=C(NCc1ccco1)c1ccccc1F	1
CC1CCN(C(=S)c2ccccc2O)CC1	-5
CCn1c(CNC(=O)C(C)(C)C)nc2ccccc21	-6
O=C(CN(C(=O)Cn1nnc(-c2cccs2)n1)c1ccc2c(c1)OCCO2)NC1CCCCC1	56*	VCAM1 pot conf=-18
Cc1ccc(N2CC(C(=O)NCCc3ccc(S(N)(=O)=O)cc3)CC2=O)cc1 (configuration not stated)	6
CCCSc1ncnc2c1oc1ccccc12	2
Cc1cc(C(F)(F)F)nc(NCc2cccnc2)n1	u	VCAM1 pot conf=-17
CNc1nc(OCCNC(=O)Nc2ccccc2)nc(N2CCOCC2)n1	0
Cc1cccn2cc(CNC(=O)C3CCCCC3)nc12	60*	VCAM1 pot conf=-14
CCOC(=O)c1cnn(-c2ccccc2)c1-n1cccc1C(=O)C(=O)Nc1ccc(OC)cc1	11
CCOC(=O)C1=C(c2cccc(F)c2)NC(=S)NC1C (configuration not stated)	-6
SMILES	VCAM1 TNFa pot	others
CSc1cc(C)n(-c2ccccc2)c(=S)c1C(C)=O	72*	VCAM1 pot conf=-16
COc1ccccc1NS(=O)(=O)CC12CCC(CC1=O)C2(C)C (configuration not stated)	-2
N#Cc1c(NC(=O)CCC(=O)O)sc2c1CCCC2	u	VCAM1 pot conf=-13
Nc1sccc1C(=O)c1ccccc1	66*	VCAM1 pot conf=-8
CNC(=S)N1N=C(c2ccc(Br)cc2)CC1c1ccc(Br)cc1 (configuration not stated)	69*	VCAM1 pot conf=0
Cc1nn(C(CC(=O)O)C(=O)O)c(C)c1Br (configuration not stated)	7
COC(=O)c1nn(-c2ccc(Cl)cc2)c(=O)cc1Sc1ccccn1	6
CC1CN(S(=O)(=O)c2ccc(Cl)c(C(F)(F)F)c2)CC(C)O1 (configuration not stated)	22
CCCNC(=O)CCC(NS(=O)(=O)c1ccc(C)cc1)C(=O)NCCC (configuration not stated)	73*	VCAM1 pot conf=-14
Cc1ccc(C(C)C)c(OC(=O)/C=C/c2ccccc2)c1	6
COCCNC(=O)C(c1ccccc1C)N(C(=O)Cn1nnc2ccccc21)c1cccnc1 (configuration not stated)	-2
O=C(COC(=O)c1cccnc1Nc1cccc(C(F)(F)F)c1)NCc1ccc2c(c1)OCO2	28*	VCAM1 pot conf=-16
CCN1CCN(S(=O)(=O)c2cc(OC)ccc2OC)CC1	64*	VCAM1 pot conf=-4
COCCSc1ccccc1C(=O)NCC1CCCO1 (configuration not stated)	u	VCAM1 pot conf=-17
CCOC(=O)N1CCC(NC(=O)c2ccc(OC)c(CN3CC(=O)N4CCCC4C3=O)c2)CC1 (configuration not stated)	-22
CCOC(=O)C1=NN(c2ccccc2C)C2=NC(C)=C(C(=O)OC)C(c3cccs3)N12 (configuration not stated)	15
CNC(=O)c1ccccc1S(=O)(=O)c1ccccc1C#N	5
O=C(CCCSc1nc2ccccc2s1)NC1=NCCS1	-14
COC(=O)c1ccc(C(=O)OC)c(NC(=O)CSCc2ccc(Br)cc2)c1	-8
Cc1ccccc1OC(=O)n1c(=S)oc2cc(Cl)ccc21	-7
COc1ccc(CNC(=O)C2CCCN(S(=O)(=O)c3cnc[nH]3)C2)cc1 (configuration not stated)	-10
C=CCNC(=O)CN1CCC(n2c(C)nc3cc(C(F)(F)F)ccc32)CC1	58*	VCAM1 pot conf=-18
CCOC(=O)c1ccc(NC(=O)CC2SC(=NC)N(C)C2=O)cc1 (configuration not stated)	-18
COc1ccc(CNC(=O)CSc2nc(-c3ccccc3)cc(-c3cccs3)c2C#N)cc1	0
O=Nc1c(O)n(Cc2ccc(Cl)cc2Cl)c2ccccc12	38

Assay outcomes (PubChem BioAssay)
